For orientation: inhibition means the drop in the measured response relative to a control, in per cent.

Experimental findings from PubChem BioAssay are described below.

SMILES strings stand for the structures. Unmarked numbers belong to inactive results. For part of these data: Results with a measured potency or affinity are listed apart. Calls of active or inactive are those of the source. Unless noted, the rule behind the calls is not given here.

The nature of test [1]: antimalarial activity against Dd2 strain (AID 2302;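 active = growth inhibition above 50% at the single 2 µM test dose, taken to imply half-maximal potency below 2 µM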;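 note: 0% = DMSO untreated growth and 100% = chloroquine plus artemisinin killed control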). The note with it: P. falciparum Dd2 in RBCs, LDH growth readout, 72 h; at 2 µM; hits give high values.
A short description of test [2]: HepG2 cytotoxicity, primary screen, cytotoxicity control for P. falciparum antimalarial project, cell-based, ATP luminescence (AID 2303;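 active = inhibition above 50%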;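 note: 0% = DMSO wells and 100% = digitonin-killed cells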). The note with it: HepG2 viability, 24-48 h, at 10 µM, hits give high values.
Test [3] deals with L-lactate dehydrogenase (Plasmodium falciparum (isolate CDC / Honduras)) (UniProt Q27743). The experiment in a line: PfLDH activity inhibition – cell lysate, 3D7 strain, counter-screen for P. falciparum growth inhibition project (AID 2304).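 Note: 0% = vehicle and 100% = reference inhibitor.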 The note with it: P. falciparum 3D7 crude extract, LDH APAD/NBT absorbance; at 2 µM; hits give high values. On the technique in general: Counterscreens check selectivity or assay interference.
L-lactate dehydrogenase (Plasmodium falciparum (isolate CDC / Honduras)), sequence (Q27743 whole entry, looked up): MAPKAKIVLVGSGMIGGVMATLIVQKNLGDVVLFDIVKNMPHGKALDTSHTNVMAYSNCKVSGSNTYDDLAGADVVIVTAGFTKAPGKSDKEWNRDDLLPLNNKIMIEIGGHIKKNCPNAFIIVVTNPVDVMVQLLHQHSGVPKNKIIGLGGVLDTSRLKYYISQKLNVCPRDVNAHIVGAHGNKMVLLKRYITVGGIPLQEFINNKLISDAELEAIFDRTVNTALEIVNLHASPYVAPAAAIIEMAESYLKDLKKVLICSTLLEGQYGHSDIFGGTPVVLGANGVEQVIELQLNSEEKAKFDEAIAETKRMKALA

Test [4] can be described thus: inhibition of 3D7 malaria parasite growth – strain 3D7 (AID 2306).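 Note: 0% = DMSO wells and 100% = chloroquine plus artemisinin control wells.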 The note with it: P. falciparum 3D7 erythrocytic growth, LDH absorbance, 72 h; at 2 µM; hits give high values.
The target of test [5] is Calcium-dependent protein kinase 1 (Plasmodium falciparum (isolate 3D7)) (UniProt P62344). Briefly: PfCDPK1 kinase inhibitors, biochemical, TCAMS library (AID 1159585; cut-off not given, nearly all actives have IC50 up to about 0.98 µM;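 note: inhibitors leave more ATP so luminescence rises with inhibition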). The note with it: recombinant PfCDPK1, Kinase-Glo ATP depletion luminescence. In general terms: Kinase-Glo reads ATP consumption through a luciferase reaction.
Calcium-dependent protein kinase 1 (Plasmodium falciparum (isolate 3D7)), sequence (P62344 whole entry, looked up): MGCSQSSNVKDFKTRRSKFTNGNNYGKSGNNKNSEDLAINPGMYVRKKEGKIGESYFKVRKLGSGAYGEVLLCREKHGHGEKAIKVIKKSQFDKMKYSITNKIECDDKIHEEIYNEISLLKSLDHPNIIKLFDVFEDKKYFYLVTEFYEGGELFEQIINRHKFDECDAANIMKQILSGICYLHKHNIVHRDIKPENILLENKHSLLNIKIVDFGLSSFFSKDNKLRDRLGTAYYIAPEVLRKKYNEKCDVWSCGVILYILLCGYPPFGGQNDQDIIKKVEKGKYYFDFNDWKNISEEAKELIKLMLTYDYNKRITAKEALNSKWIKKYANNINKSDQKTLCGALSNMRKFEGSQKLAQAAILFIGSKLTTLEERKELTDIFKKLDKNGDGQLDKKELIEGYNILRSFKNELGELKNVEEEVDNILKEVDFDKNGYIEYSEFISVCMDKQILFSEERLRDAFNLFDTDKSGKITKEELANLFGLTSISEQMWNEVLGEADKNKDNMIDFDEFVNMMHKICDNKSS
Test [6] has as its target Plasmodium falciparum protein kinase 6 (PK6, PF3D7_1337100) (UniProt Q8IDW1). Briefly: PfPK6 kinase inhibitors, biochemical, TCAMS library (AID 1159586). The note with it: recombinant PfPK6, Kinase-Glo ATP depletion luminescence.
For test [7], the target named is Protein kinase 7 (PK7), Plasmodium falciparum 3D7 (PF3D7_0213400) (UniProt Q7YTF7). The experiment in a line: inhibition of Plasmodium PK7 catalytic activity – biochemical, TCAMS antimalarial set, Kinase-Glo luminescence (AID 1159587). The note with it: recombinant PfPK7, Kinase-Glo ATP depletion luminescence.
Protein kinase 7 (PK7), Plasmodium falciparum 3D7 (PF3D7_0213400), sequence (Q7YTF7 1-343): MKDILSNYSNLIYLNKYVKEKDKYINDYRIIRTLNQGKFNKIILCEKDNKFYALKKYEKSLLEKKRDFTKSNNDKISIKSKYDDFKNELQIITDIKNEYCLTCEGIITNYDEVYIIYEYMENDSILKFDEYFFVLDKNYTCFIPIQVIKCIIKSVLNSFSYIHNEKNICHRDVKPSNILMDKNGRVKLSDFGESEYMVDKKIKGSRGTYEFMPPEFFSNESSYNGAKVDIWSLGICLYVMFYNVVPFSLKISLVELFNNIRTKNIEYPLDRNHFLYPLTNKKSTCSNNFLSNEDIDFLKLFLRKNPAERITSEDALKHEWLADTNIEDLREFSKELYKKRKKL
The target of test [8] is Calcium-dependent protein kinase 4 (Plasmodium falciparum (isolate 3D7)) (UniProt Q8IBS5). The experiment in a line: PfCDPK4 kinase inhibitors, biochemical, TCAMS library (AID 1159588; cut-off not given, nearly all actives have IC50 up to about 0.91 µM). The note with it: recombinant PfCDPK4, Kinase-Glo ATP depletion luminescence.
Calcium-dependent protein kinase 4 (Plasmodium falciparum (isolate 3D7)), sequence (Q8IBS5 whole entry, looked up): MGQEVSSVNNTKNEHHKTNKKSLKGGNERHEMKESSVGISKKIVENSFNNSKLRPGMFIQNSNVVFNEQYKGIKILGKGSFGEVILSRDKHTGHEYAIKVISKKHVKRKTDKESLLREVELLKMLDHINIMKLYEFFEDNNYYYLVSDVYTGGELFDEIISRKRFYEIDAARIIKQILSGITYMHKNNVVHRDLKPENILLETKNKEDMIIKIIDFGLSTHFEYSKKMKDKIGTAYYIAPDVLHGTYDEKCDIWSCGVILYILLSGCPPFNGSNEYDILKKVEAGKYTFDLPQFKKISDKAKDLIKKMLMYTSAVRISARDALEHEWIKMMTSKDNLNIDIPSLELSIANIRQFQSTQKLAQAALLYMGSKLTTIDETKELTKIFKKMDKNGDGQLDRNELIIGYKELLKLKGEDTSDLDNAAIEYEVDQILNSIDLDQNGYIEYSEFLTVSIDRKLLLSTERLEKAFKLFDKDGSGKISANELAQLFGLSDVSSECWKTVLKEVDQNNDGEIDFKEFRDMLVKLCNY

Plasmodium falciparum protein kinase 6 (PK6, PF3D7_1337100), sequence (Q8IDW1 1-305): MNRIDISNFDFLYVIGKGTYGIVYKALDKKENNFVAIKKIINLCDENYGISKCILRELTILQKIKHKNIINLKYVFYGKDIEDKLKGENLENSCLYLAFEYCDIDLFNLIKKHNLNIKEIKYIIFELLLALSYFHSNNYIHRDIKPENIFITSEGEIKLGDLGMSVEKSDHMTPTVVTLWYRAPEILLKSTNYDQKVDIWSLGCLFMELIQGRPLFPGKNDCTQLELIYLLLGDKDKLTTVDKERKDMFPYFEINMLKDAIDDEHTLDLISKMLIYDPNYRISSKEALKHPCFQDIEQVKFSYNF

Regarding `Cn1nccc1C(=O)NCCNCc1cccc(-c2ccc(-c3nc4ccc(C(F)(F)F)cc4[nH]3)s2)c1`, the growth inhibition is 99% (active) in test [1] and 100% (active) in test [4]. For the same compound, the inhibition was 36% in test [2] and -6% in test [3]. Moreover, the outcome in test [5], in test [6], in test [7] and in test [8] was inactive.

Consider `Cc1[nH]n(-c2cccc(C(F)(F)F)c2)c(=O)c1-c1ccc(Cl)cc1`, for which the growth inhibition in test [1] was 25%; in test [4], 98% (active). Also, the inhibition was 7% in test [2] and -4% in test [3]. For the same compound, the outcome in test [5], in test [6], in test [7] and in test [8] was inactive.

Turning to `O=S(=O)(NC1CCCCN(Cc2ccccc2O)C1)c1ccc(C(F)(F)F)cc1` (stereo not drawn), the growth inhibition in test [1] is 39%; in test [4], 84% (active). In addition, the inhibition in test [2] is 1%; in test [3], 7%. Moreover, the result in test [5], in test [6], in test [7] and in test [8] was inactive.

With `COc1ccc(OCCCN2CCN(CC(c3ccc(F)cc3)N3CCN(C(C)C)CC3)CC2)c2ccccc12` (stereo not drawn), the growth inhibition in test [1] is 32%; in test [4], 100% (active). Also, the inhibition in test [2] is 30%; in test [3], -1%. For the same compound, the result in test [5], in test [6], in test [7] and in test [8] was inactive.

In the case of `CN1CCC(Oc2ccc(CN3CC[C@H](NC(=O)c4ccc(Cl)c(Cl)c4)C3)cc2Cl)C1` (stereo partly drawn), the growth inhibition in test [1] is 78% (active); in test [4], 101% (active). In addition, the inhibition in test [2] is 68% (active); in test [3] it was 0%. The result in test [5], in test [6], in test [7] and in test [8] was inactive.

With `O=C(Nc1ccc2c(c1)CCNCC2)c1ccc(-c2ccc(Cl)cc2)cc1`, the growth inhibition is 38% in test [1] and 96% (active) in test [4]. Besides, the values for the inhibition in test [2] and in test [3] were 71% (active) and 0%, respectively. The result in test [5], in test [6], in test [7] and in test [8] was inactive.

For `CN(C(=O)/C=C/c1cc(C(F)(F)F)ccc1F)C1CCN(CCCCCNC(=O)/C=C/c2ccc(Cl)c(Cl)c2)C1` (stereo not drawn), the growth inhibition is 1% in test [1] and 93% (active) in test [4]. Further, the inhibition in test [2] is 16%; in test [3], -3%. The result in test [5], in test [6], in test [7] and in test [8] was inactive.

With `COc1ccc(-c2cc3ncn(CC(=O)N4CCN(c5cccc(OC)c5)CC4)c(=O)c3s2)cc1`, the values for the growth inhibition in test [1] and in test [4] were 26% and 84% (active), respectively. Besides, the inhibition is 49% in test [2] and -7% in test [3]. For the same compound, the outcome in test [5], in test [6], in test [7] and in test [8] was inactive.

As for `Cc1cc(NC(=O)Nc2ccc(C#N)cc2)c2ccccc2n1`, the growth inhibition in test [1] was 49%; in test [4], 100% (active). In addition, the inhibition is 88% (active) in test [2] and -2% in test [3]. The outcome in test [5], in test [6], in test [7] and in test [8] was inactive.

Regarding `COc1ccc(CN2CCCC(C(=O)c3ccc(C(F)(F)F)cc3)C2)c(O)c1` (stereo not drawn), the growth inhibition is 88% (active) in test [1] and 98% (active) in test [4]. Besides, the inhibition in test [2] was -2%; in test [3], -3%. Further, the result in test [5], in test [6], in test [7] and in test [8] was inactive.

For `Cc1ccccc1C1CCN(C2CCC(NC(=O)c3cc(-c4ccc(Cl)cc4)cs3)CC2)CC1` (stereo not drawn), the growth inhibition in test [1] is 100% (active); in test [4], 101% (active). The inhibition is 99% (active) in test [2] and -2% in test [3]. Moreover, the outcome in test [5], in test [6], in test [7] and in test [8] was inactive.

For `CCOC(=O)c1cn(CC)c2cc(OCc3ccccc3)ccc2c1=O`, the growth inhibition in test [1] was 96% (active); in test [4], 97% (active). Also, the inhibition in test [2] and in test [3] was 2% throughout. In addition, the outcome in test [5], in test [6], in test [7] and in test [8] was inactive.

On to `Cc1cc(OCC2CCCN(c3ncc(C(=O)NC4CC4)cc3Cl)C2)ccc1F` (stereo not drawn), for which the growth inhibition in test [1] was 68% (active); in test [4], 88% (active). In addition, the results for the inhibition in test [2] and in test [3] were 3% and -1%, respectively. In addition, the result in test [5], in test [6], in test [7] and in test [8] was inactive.

For the compound `COc1ccccc1CCNc1ncc(F)c(N[C@@H](Cc2ccccc2)C(=O)NCCc2ccccc2)n1`, the figures for the growth inhibition in test [1] and in test [4] were 83% (active) and 90% (active), respectively. Besides, the values for the inhibition in test [2] and in test [3] were 7% and -2%, respectively. Moreover, the outcome in test [5], in test [6], in test [7] and in test [8] was inactive.

Take `N#Cc1cnc2cc(-c3cnc(CNCCN4CCOCC4)s3)ccc2c1Nc1ccc(Oc2ccccc2)cc1`: the values for the growth inhibition in test [1] and in test [4] were 83% (active) and 97% (active), respectively. Further, the inhibition was 30% in test [2] and 2% in test [3]. Moreover, the result in test [5], in test [6], in test [7] and in test [8] was inactive.

As for `CS(=O)(=O)c1cccc(-c2cnc(N)c3cc(-c4ccc5c(c4)OCO5)ccc23)c1`, the growth inhibition was 23% in test [1] and 91% (active) in test [4]. In addition, the figures for the inhibition in test [2] and in test [3] were 37% and 1%, respectively. Further, the result in test [5], in test [6], in test [7] and in test [8] was inactive.

Take `CCNc1cc(C(=O)N[C@@H](Cc2ccc(Cl)cc2)[C@H](O)CNC2CCCCC2)cc(N2CCCCS2(=O)=O)c1`: the values for the growth inhibition in test [1] and in test [4] were 99% (active) and 98% (active), respectively. In addition, the figures for the inhibition in test [2] and in test [3] were 6% and -1%, respectively. Moreover, the result in test [5], in test [6], in test [7] and in test [8] was inactive.

Take `Cc1ccc(C(c2nnnn2C2CCCC2)N(Cc2ccco2)Cc2ccccc2Cl)cc1` (stereo not drawn): the values for the growth inhibition in test [1] and in test [4] were 78% (active) and 85% (active), respectively. For the same compound, the inhibition was 8% in test [2] and -2% in test [3]. Besides, the outcome in test [5], in test [6], in test [7] and in test [8] was inactive.

Regarding `OC(CNC1CCCCC1)Cn1c2ccc(Br)cc2c2cc(Br)ccc21` (stereo not drawn), the values for the growth inhibition in test [1] and in test [4] were 100% (active) and 98% (active), respectively. For the same compound, the inhibition in test [2] was 10%; in test [3], 3%. Moreover, the result in test [5], in test [6], in test [7] and in test [8] was inactive.

Turning to `N#Cc1ccc(Sc2nnc(-c3ccccc3Cl)n2CC2CCCCC2)cc1[N+](=O)[O-]`, the growth inhibition was 34% in test [1] and 85% (active) in test [4]. Further, the inhibition in test [2] is 30%; in test [3], 1%. Moreover, the outcome in test [5], in test [6], in test [7] and in test [8] was inactive.

For `Cc1c(-c2cccc(CNCCc3ccc(Cl)cc3)c2)cnc(N)c1C`, the growth inhibition in test [1] is 30%; in test [4], 87% (active). In addition, the inhibition was 9% in test [2] and -5% in test [3]. Moreover, the outcome in test [5], in test [6], in test [7] and in test [8] was inactive.
